The source of these data is PubChem BioAssay (NCATS).

Structures are written as SMILES. Records with an inconclusive call do not appear. Unmarked numbers belong to inactive results. Calls of active or inactive are those of the source. Calls come from the whole dose curve.
Potency is the fitted concentration of half-maximal effect.

The first assay is described as follows: Confirmatory qHTS for VERO E6 Cytotoxicity Assay: Counterscreen for SARS-CoV-2 CPE Assay (AID 1508605). For activity change, negative = cytotoxic: % is set by controls: 0 for no effect and ±100 for the full control effect. Note: nearly all actives have a fitted effect of over 60% in size. The conditions noted are these: cell viability luminescence; series mostly up to 20 µM; activity change, negative = cytotoxic: at the top concentration. On the technique in general: In qHTS, concentration-response curves come from the screen itself.
Consider `COC(=O)[C@H]1[C@H]2C[C@@H]3c4[nH]c5cc(OC)ccc5c4CCN3C[C@H]2C[C@@H](OC(=O)c2cc(OC)c(OC)c(OC)c2)[C@@H]1OC`, for which the “activity change, negative = cytotoxic” value was -12%. Turning to `Clc1ccc2c(c1)C(N1CCNCC1)=Nc1ccccc1O2`, the “activity change, negative = cytotoxic” value was -16.7%.

Consider `Cc1c(O)cccc1C(=O)N[C@@H](CSc1ccccc1)[C@H](O)CN1C[C@H]2CCCC[C@H]2C[C@H]1C(=O)NC(C)(C)C`, for which the Potency is 12.6 µM (active). With `Cc1ccc(NC(=O)c2ccc(CN3CCN(C)CC3)cc2)cc1Nc1nccc(-c2cccnc2)n1`, the “activity change, negative = cytotoxic” value was -12.8%. Take `Cc1ccc(-c2cc(C(F)(F)F)nn2-c2ccc(S(N)(=O)=O)cc2)cc1`: the Potency entry was “inactive”.

A short description of the next assay: Confirmatory qHTS for activators (rescue) of SARS-CoV-2 Cytopathic Effect (CPE) (AID 1508606). Note: nearly all actives have a fitted effect of over 70% in size. The conditions noted are these: Vero E6 SARS-CoV-2 CPE rescue, viability luminescence; series mostly up to 20 µM; CPE rescue (activation): at the top concentration.
As for `COC(=O)[C@H]1[C@H]2C[C@@H]3c4[nH]c5cc(OC)ccc5c4CCN3C[C@H]2C[C@@H](OC(=O)c2cc(OC)c(OC)c(OC)c2)[C@@H]1OC`, the Potency is 10 µM (active). In the case of `Cc1c(O)cccc1C(=O)N[C@@H](CSc1ccccc1)[C@H](O)CN1C[C@H]2CCCC[C@H]2C[C@H]1C(=O)NC(C)(C)C`, the Potency was 3.16 µM (active). As for `Cc1ccc(NC(=O)c2ccc(CN3CCN(C)CC3)cc2)cc1Nc1nccc(-c2cccnc2)n1`, the Potency is 8.91 µM (active).
